Experimental findings from PubChem BioAssay AID1745845 (National Center for Advancing Translational Sciences (NCATS), 2022) are described below.

“And” between values parts separate entries of the source, which are not always exact repeats. Equal values may be shown once. About 2,600 (0.72%) of roughly 360,000 compounds were called active. Not shown: some 5% with an inconclusive outcome. Shown is part of a subset that was picked to be rich in actives. Unmarked numbers belong to inactive results. Calls follow the shape of the dose curve; as a rule, active = well fitted inhibition curve with a large enough effect; inconclusive = small, poorly fitted or top-dose-only effect; inactive = no such curve, though single readings can be large or run the other way.
% is scaled to controls: 0 for no effect and ±100 for the full control effect; potency is read from the fitted curve at half-maximal effect.

The experiment is described as follows: Primary qHTS for Inhibitors of ATXN expression. Also: nearly all actives have a fitted effect of over 55% in size. The following applies: HEK-293 ATXN2-luciferase reporter, luminescence, 24 h; series mostly up to 57 µM; activity change, negative = inhibition: at the top concentration. In short, it runs like this: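 ATXN2-luciferase reporter cells (luciferase flanked by upstream and downstream ATXN2 gene portions) were treated 24 h at 37 °C with compounds at up to 57 uM. SteadyGlo luminescence gave expression; GF-AFC fluorescence gave viability.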
For orientation: In qHTS, concentration-response curves come from the screen itself.
On to `CC(=O)N(CN1C(=O)C2CC=CCC2C1=O)c1cccc(Cl)c1` (stereo unspecified), for which the “activity change, negative = inhibition” value was -7%. `CCOc1ccc(CCNC(=O)c2cc3c(=O)n(C)c4ccccc4c3n2C)cc1`: the “activity change, negative = inhibition” value is -18.4%. `Cc1ccc2[nH]c(=O)c(CN(CC3COCCO3)C(=O)Nc3ccccc3C)cc2c1` (stereo unspecified): the “activity change, negative = inhibition” value was -15.9%. As for `CCc1ccc2c(c1)NC(=O)C2(C)Cc1ccc(OC(F)(F)F)cc1` (stereo unspecified), the Potency is 25.1 µM (active). For the molecule `CCOC(=O)c1cnc(-n2nc(C)cc2C)nc1NNc1cc(C)nc(-c2ccccc2)n1`, the Potency was 7.08 µM (active). For `Cc1cccn2c(=O)c3cc(C(=O)NC(C)c4ccccc4)c(=N)n(CCCO)c3nc12` (stereo unspecified), the “activity change, negative = inhibition” value is 3.42%. In the case of `COc1ccc(CCNS(=O)(=O)c2cccc3cccnc23)cc1OC`, the “activity change, negative = inhibition” value was 1.2%. The same measure, in the same setting: under `Cc1ccc(CNC(=O)CCc2c(C)nc3nc(CNC(=O)OC(C)(C)C)nn3c2C)cc1` stands -14.2%; under `N#Cc1ccccc1NC(=O)COc1c(Br)cc(Br)c2cccnc12`, -35.6%; under `CCCN1CCN(CCCNC(=O)Cn2nc(CC)n3c(cc4occc43)c2=O)CC1`, 32.1%. In the case of `CC(C)(C)c1cc(C(=O)NN)n(Cc2ccc(Cl)cc2Cl)n1`, the Potency was 12.6 µM (active).

Turning to `COC(=O)c1sc(NC(=S)NC(=O)c2ccc(C)cc2)nc1C`, the “activity change, negative = inhibition” value was 17.5%. `S=C(NCCCc1cnc[nH]1)NCCCN(Cc1ccc(Cl)c(Cl)c1)c1ccc(Br)cn1`: the Potency is 15.8 µM (active). Consider `CCc1ccc(OC2(C)CCN(CCOc3ccc(C)cc3)C2)cc1` (stereo unspecified), for which the “activity change, negative = inhibition” value is -24.5%.

On to `COC(=O)c1sc(NC(=O)c2ccc(OC)cc2OC)nc1C`, for which the Potency is 2.24 µM (active). Regarding `CN(C)c1ccc(NC(=O)CSc2nc(-c3ccco3)cc(C(F)(F)F)n2)cc1`, the “activity change, negative = inhibition” value was 2.66%.

For the molecule `CCOC(=O)c1cc2c(=O)n3ccccc3nc2n(Cc2ccco2)c1=NC(=O)c1ccc(F)cc1`, the “activity change, negative = inhibition” value is 3.51%.

`CC[C@H]1CN2CCc3cc(OC)c(OC)cc3[C@@H]2C[C@@H]1C[C@H]1NCCc2cc(OC)c(OC)cc21`: the Potency is 1.41 µM (active) and 112 nM (active). Consider `Cc1nnc(C(=O)NC(C)(C)c2nc(C(=O)NCc3ccc(F)cc3)c(O)c(=O)n2C)o1`, for which the “activity change, negative = inhibition” value was 3.13%. `CC(=O)c1cccc(NC(=O)c2nc(-c3ccccc3)n(-c3cccc(C)c3)n2)c1`: the “activity change, negative = inhibition” value was -32.6%.

Turning to `COc1cccc(CNC(=O)C(=O)NCC(c2cccs2)S(=O)(=O)c2ccccc2)c1` (stereo unspecified), the “activity change, negative = inhibition” value was -24.1%. As for `CCC1CCCCN1Cc1c(O)ccc2c(=O)c(Oc3ccccc3Cl)c(C(F)(F)F)oc12` (stereo unspecified), the “activity change, negative = inhibition” value was -0.396%. Turning to `CC1(C)OC(=O)C2=C(C[C@@H](C3CCCCC3)O[C@@H]2c2ccc(Cl)cc2)O1`, the “activity change, negative = inhibition” value was -15.8%. As to `Cc1ccc(C)c(N2CCN(C(=O)CCCCCn3c(=S)[nH]c4ccc(N5CCOCC5)cc4c3=O)CC2)c1`, the Potency was 2.82 µM (active). With `C=CCn1c(COc2cccc3cccnc23)nnc1SCC(=O)OC`, the “activity change, negative = inhibition” value was 9.7%. Turning to `Cc1cc(Br)ccc1NC(=O)Cn1cnc2sc(C)c(S(=O)(=O)N3CCN(C)CC3)c2c1=O`, the “activity change, negative = inhibition” value was 12.6%. As for `CN1CCC[C@@H]1CCO[C@](C)(c1ccccc1)c1ccc(Cl)cc1`, the Potency is 25.1 µM (active). Consider `COc1cccc(CNC(=O)c2cc(=O)[nH]c3ccc(S(=O)(=O)N4CCCCC4)cc23)c1`, for which the “activity change, negative = inhibition” value was -1.53%. Same read-out and setting: under `O=C(N/N=C\c1ccc(Br)cc1)c1ccc(Cn2cccn2)o1` stands 33.9%. On to `Cc1ccc(Cl)cc1NC(=O)CN1CCN(S(=O)(=O)N2CCOCC2)CC1`, for which the “activity change, negative = inhibition” value is 3.26%. For the molecule `CCOC(=O)C(NC(C)=O)C(=O)Nc1ccc(OC)cc1` (stereo unspecified), the activity change, negative = inhibition is -27.3% [at 11.3 µM]. As to `Cc1ccc(S(=O)(=O)c2c(Nc3cccc(Cl)c3)sc(C(=O)c3ccc4c(c3)OCO4)c2N)cc1`, the “activity change, negative = inhibition” value is -24.7%. On to `CC1CC(C)(C)n2c(O)c(N=NC(N)=S)c3cccc1c32` (stereo unspecified), for which the Potency was 28.2 µM (active). On to `O=C(NC1CCCC1)C1CCN(C(=O)Nc2cccc(Cl)c2)CC1`, for which the “activity change, negative = inhibition” value was -2.76%. For the molecule `CCCn1ccc2c(OCC(=O)NCc3ccc(F)cc3)cccc2c1=O`, the “activity change, negative = inhibition” value was -5.76%. With `O=C(N/N=C/c1ccccc1O)/C(=C/c1ccccc1)CCO`, the Potency was 3.55 µM (active).

`COc1cc(Cl)cn2c(-c3cccc(NC4CNC4)n3)cnc12`: the “activity change, negative = inhibition” value is -7.34%. As for `COc1cc(OC)c2ccc(=O)oc2c1C(CCN1CCN(c2ccccc2)CC1)c1ccc2c(c1)OCO2` (stereo unspecified), the “activity change, negative = inhibition” value is -17.9%. `COc1ccc(C(=O)NC2=NCCS2)c(OC)c1`: the “activity change, negative = inhibition” value is -24.2%. For `CCCS(=O)(=O)N1CCC(n2c(C(F)(F)F)nc3cccnc32)CC1`, the “activity change, negative = inhibition” value was -14.9%. Consider `COc1ccc(Cc2nnc(N/N=C/c3ccccc3O)[nH]c2=O)cc1OC`, for which the Potency is 3.55 µM (active). With `COc1ccc(C(=O)COC(=O)CCCC(=O)Nc2cc(C(F)(F)F)ccc2Cl)cc1`, the “activity change, negative = inhibition” value is 12%. As to `CC(C)(C)c1cc(C(=O)O)c(NC(=O)Nc2ccc3[nH]ncc3c2)s1`, the “activity change, negative = inhibition” value was -0.034%. Regarding `COc1ccc(-n2nc3c(N4CCC(C(=O)NCc5ccccc5)CC4)nnc(C)c3c2C)cc1`, the “activity change, negative = inhibition” value was -22.4%. Regarding `Cc1cc2nc(NC(=O)c3ccc(S(=O)(=O)N4CCOCC4)cc3)sc2cc1C`, the “activity change, negative = inhibition” value was 0.447%. For `CCc1cc2c(-c3ccccc3)cc(=O)oc2c2c1OCN(Cc1ccc(C)cc1)C2`, the “activity change, negative = inhibition” value was 10.3%.
